This is part of a sample that, as a whole, favours compounds with a hit. Of some 83,000 tested, about 20% had one in any assay.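 Step 1: grow cells in 96-well plates. Step 2: add test compound at a single concentration. Step 3: incubate 48 h. Step 4: record percent growth.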 A number with no mark means an inactive call. Active and inactive are the calls of the source. Rule for the calls: active = growth percent below 10; inactive = the rest.
How the values were obtained:
Test in all cases: NCI-60 one-dose screen, 48 h (100 = growth as untreated, 0 = no growth, -100 = all killed)
Settings in all cases: 10 µM unless noted
SK-MEL-2 melanoma = tested on: SK-MEL-2 melanoma
EKVX NSCLC = tested on: EKVX NSCLC
SN12C renal = tested on: SN12C renal
UO-31 renal = tested on: UO-31 renal
TK-10 renal = tested on: TK-10 renal
ACHN renal = tested on: ACHN renal
CAKI-1 renal = tested on: CAKI-1 renal
A498 renal = tested on: A498 renal
CCRF-CEM leukemia = tested on: CCRF-CEM leukemia
MOLT-4 leukemia = tested on: MOLT-4 leukemia
SR leukemia = tested on: SR leukemia
RPMI-8226 leukemia = tested on: RPMI-8226 leukemia
OVCAR-8 ovarian = tested on: OVCAR-8 ovarian
OVCAR-5 ovarian = tested on: OVCAR-5 ovarian
OVCAR-4 ovarian = tested on: OVCAR-4 ovarian
SK-OV-3 ovarian = tested on: SK-OV-3 ovarian
IGROV1 ovarian = tested on: IGROV1 ovarian
OVCAR-3 ovarian = tested on: OVCAR-3 ovarian
HS 578T breast = tested on: HS 578T breast
NCI/ADR-RES ovarian = tested on: NCI/ADR-RES ovarian

Structure (SMILES)	growth (SK-MEL-2 melanoma)	growth (EKVX NSCLC)	growth (SN12C renal)	growth (UO-31 renal)	growth (TK-10 renal)	growth (ACHN renal)	growth (CAKI-1 renal)	growth (A498 renal)	growth (CCRF-CEM leukemia)	growth (MOLT-4 leukemia)	growth (SR leukemia)	growth (RPMI-8226 leukemia)	growth (OVCAR-8 ovarian)	growth (OVCAR-5 ovarian)	growth (OVCAR-4 ovarian)	growth (SK-OV-3 ovarian)	growth (IGROV1 ovarian)	growth (OVCAR-3 ovarian)	growth (HS 578T breast)	growth (NCI/ADR-RES ovarian)
Cn1cc(-c2cc3ncnc(Nc4ccc(NC(=O)Nc5cc(C(C)(C)C)on5)cc4)c3s2)cn1	-9.06% (active)	48.2%	18.8%	41.7%	62.5%	27.1%	14.5%	16.4%	22.2%	14.3%	22.3%	5.73% (active)	44.2%	30.4%	41%	20.4%	19.8%	54.9%	14.9%	61.6%
CSc1ccc(/C(=N/N=C(N)N)c2ccc(F)cc2)cc1	48.6%	36.6%	36.9%	30.5%	39.1%	35.8%	15.6%	5.39% (active)	5.74% (active)	-2.76% (active)	-13.8% (active)	5.69% (active)	11.9%	43.9%	57%	45.3%	39.9%	27.5%	-1.22% (active)	4.1% (active)
O=C(CCCCCCNC(=O)C(O)(O)C(F)(F)F)Nc1ccc(-c2ccccc2)cc1	-37.4% (active)	34.2%	14.6%	-1.11% (active)	5.83% (active)	-18.3% (active)	2.61% (active)	-7.85% (active)	23.6%	14.1%	2.65% (active)	15.1%	6.81% (active)	9.32% (active)	36.6%	-22.6% (active)	14.3%	-16.6% (active)	33.8%	7.74% (active)
CC1(C)CC[C@]2(C(=O)NCCCCCCN(CCCN)CCCN)CC[C@]3(C)C(=CC[C@@H]4[C@@]5(C)CC[C@H](O)C(C)(C)[C@@H]5CC[C@]43C)[C@@H]2C1	113%	91.8%	96.4%	85.7%	106%	105%	75.2%	117%	105%	102%	87.2%	100%	99%	96.8%	109%	114%	101%	106%	110%	98.8%
O=C(CSc1nc2ccccc2c(=O)n1-c1ccccc1)Nc1ccc(S(=O)(=O)Nc2nccs2)cc1	89.9%	91.3%	63.8%	97.2%	112%	71.9%	59.1%	107%	34.8%	50.2%	65%	36.8%	89.7%	56.9%	77.5%	103%	83%	38.9%	60.3%	98.3%
CN(C)c1ccc(/C=N/Nc2nc(N/N=C/c3ccc(N(C)C)cc3)nc(N3CCCCC3)n2)cc1	111%	97%	50.4%	80.3%	118%	32.4%	89.9%	115%	25.8%	12.1%	-14.1% (active)	32.6%	56.6%	96.1%	106%	132%	93.8%	65.6%	106%	58.3%
C#C[C@]1(O)CC[C@H]2[C@@H]3CC=C4c5sc(Nc6ncccc6C)nc5CC[C@]4(C)[C@H]3CC[C@@]21C	-11.1% (active)	-10.6% (active)	40.9%	-39.8% (active)	40.9%	18.1%	-36.3% (active)	-5.84% (active)	7.66% (active)	-30.3% (active)	-3.26% (active)	-36.2% (active)	31.1%	26%	34.9%	-37.2% (active)	40%	32.1%	-16.1% (active)	28.1%
Cc1[nH]c(C(=O)Nc2ccc(C(=O)NCC3CCNCC3)cc2OC(C)C)c(Cl)c1Cl	97.9%	82.8%	81.4%	88.6%	90.2%	99.9%	76.7%	79.4%	32.6%	19.6%	-0.735% (active)	42.3%	86.6%	84.9%	89.5%	97.3%	54.4%	85.6%	69.1%	100%
CCCCN1C(=O)/C(=c2\sc3n(c2=O)C2C(NN=3)N(CC)C(=O)N2CC)c2cc(C)ccc21 (stereo not given)	113%	85.2%	97.9%	75%	117%	95.1%	58.1%	96%	94.7%	91.8%	64.1%	99.8%	93%	96.1%	97.2%	108%	88.4%	102%	89.7%	81.9%
Cc1cc(C)cc(NC2=C(Cl)C(=O)c3nc(C)ccc3C2=O)c1	85.5%	55.1%	8.28% (active)	0.909% (active)	128%	2.41% (active)	89.6%	88.3%	7.91% (active)	24.6%	41%	-15.1% (active)	73.1%	92.7%	-5.74% (active)	107%	-62.1% (active)	-0.41% (active)	11.1%	65.6%
CC(=O)OC[C@]12CC[C@@H](C(=O)/C=C/c3cccnc3)[C@@H]1[C@H]1CC[C@@H]3[C@@]4(C)CC[C@H](OC(C)=O)C(C)(C)[C@@H]4CC[C@@]3(C)[C@]1(C)CC2	-35.9% (active)	21.8%	19%	12.1%	38.5%	-55.5% (active)	12.2%	-47.7% (active)	2.41% (active)	-5.14% (active)	6.42% (active)	-5.49% (active)	23.2%	15.1%	21.9%	65.8%	-12.9% (active)	8.9% (active)	14.5%	-14.2% (active)
COc1ccc(C2CC(c3cccc(OCCCCOc4cccc(C5=NOC(c6ccc(OC)cc6)C5)c4)c3)=NO2)cc1 (stereo not given)	103%	102%	95.3%	79%	104%	104%	89%	111%	72.8%	92.2%	29.9%	-21.9% (active)	93.5%	111%	90.3%	106%	89.6%	96.2%	109%	107%
COc1ccc(C2CC(c3cccc(OCCCCOc4cccc(C5=NN(C(C)=O)C(c6ccc(OC)cc6)C5)c4)c3)=NN2C(C)=O)cc1 (stereo not given)	59.7%	46.3%	79.9%	54.7%	78.9%	67.2%	54.1%	75.8%	63.8%	57.4%	39.3%	33.8%	68.2%	96.2%	20%	83.5%	83.8%	68.2%	89.3%	75.7%

Source: PubChem BioAssay (NCI)
